In PubChem BioAssay AID624331 (National Center for Advancing Translational Sciences (NCATS), 2012):
Results filed as inconclusive are left out. A call without a number means that no potency is given here. The source made the active and inactive calls. The call rests on the fitted dose curve; in most records, active means well fitted activation curve with a large enough effect; inconclusive means small, poorly fitted or top-dose-only effect; inactive means no such curve, though single readings can be large or run the other way.

Experiment: qHTS assay for re-activators of p53 using a Luc reporter: Hit Validation with no p53 Expressed
Settings: p53-null cells, luciferase reporter counter-screen; series mostly up to 46.1 µM
Excerpt: The p53 tumor suppressor plays a key role in suppression of tumorigenesis and in human carcinogenesis. It is frequently found inactivated in human cancers, mainly by point mutation. These point mutations are found in a wide variety of human cancers and a majority of them affect the DNA binding domain of the protein. The point mutations either alter native p53 conformation or abolish DNA contact. Additionally, cancer cells with p53 mutations are more resistant to chemo-radiation therapies.
This counter screen was run against the hits identified from the primary screen. It uses a cell line that was not transfected with p53. Compounds that show activity in this counter screen show unspecific activation of the assay system and are excluded from further consideration.
NIH Chemical Genomics Center [NCGC]
NIH Molecular Libraries Probe Production Centers Network [MLPCN]
Assay Provider (PI): Yi Sung, University of Michigan at Ann Arbor
5ul of 1000 cells per well are dispensed in all wells except column 4, into white solid-bottom TC-treated Kalypsys plates. The cells are kept in Opti-MEM and supplemented with 10% FBS and dispensed using a Multidrop (Thermo). Then using the Kalypsys pin-tool, 23nl of compounds are pinned. The compounds are starting concentration at 10mM, with 1:5 dilution, 4 points, and the control compound nocodazole is pinned in column 1 at 25mM, 1:3 dilution, in duplicate, 25mM nocodazole is pinned in column 2. Please note, all concentrations are working concentrations. 5ul of 1pM purified luciferase enzyme is dispensed using the Kalypsys dispenser in column 4. Plates are incubated for 24 hrs at 37 deg C, 5% CO2, and 95% humidity. Then 4ul of the detection reagent Amplite (ABD Bioquest) is added using the Kalypsys dispenser. Plates are incubated for 10 min at ambient room temperature and are then read on the ViewLux (Perkin Elmer) using a clear filter for a luminescent read-out.
Potency means the concentration at half of the fitted maximal effect.

Row | SMILES | Potency
1 | Cc1ccccc1Nc1nc(N)nc(COC(=O)c2ccco2)n1 | inactive
2 | Cc1cc(N2CCCCC2)n2ncc(-c3ccc(Cl)cc3)c2n1 | inactive
3 | O=C(CCc1nc(-c2ccccc2)no1)N1CCCC1 | inactive
4 | COc1ccc(CNc2nc(-c3ccccc3)nn2C(=O)c2ccc([N+](=O)[O-])cc2)cc1 | inactive
5 | O=C(/C=C\Nc1cccc(F)c1)c1ccc2c(c1)OCO2 | inactive
6 | O=C(CCN1C(=O)NC2(CCCC2)C1=O)Nc1ccc(-c2nc3ccccc3s2)cc1 | 2.31 µM (active)
7 | c1ccc(-c2ccc(-c3ccccn3)nn2)nc1 | inactive
8 | Cc1ccc(/C=C2\SC(=S)N(CCCC(=O)Nc3nccs3)C2=O)cc1 | inactive
9 | c1ccc(Oc2cc(-n3cncn3)ncn2)cc1 | inactive
10 | CC(Cc1ccccc1)NC(=O)c1ccc([N+](=O)[O-])cc1 (stereo not given) | inactive
11 | O=C(O)CCCC(=O)NCCc1ccncc1 | inactive
12 | O=C(COC(=O)CNC(=O)c1ccc([N+](=O)[O-])o1)Nc1ncc(C(F)(F)F)cc1Cl | inactive
13 | Cc1ccc(S(=O)(=O)c2cn(CC(=O)Nc3ccccc3)c3ccc(F)cc3c2=O)cc1 | inactive
14 | O=C(c1cccc(S(=O)(=O)NCc2ccc3c(c2)OCO3)c1)N1CCCC1 | inactive
15 | Cc1cc(NC(=O)c2ccc3nccnc3c2)ccc1Br | inactive
16 | CCCN1C(=O)SC(CC(=O)Nc2ccccc2C)C1=O (stereo not given) | inactive
17 | Cc1cccc(-n2c(C)cc(C(=O)NC3CCCCC3)c2C)c1 | inactive
18 | CCCCCc1nnc(NC(=O)C2CCCO2)s1 (stereo not given) | inactive
19 | O=C(Nc1nc2c(s1)CCCC2)C1COc2ccccc2O1 (stereo not given) | inactive
20 | COCCNc1nc2sc3c(c2c(=O)n1Cc1ccco1)CCCCC3 | inactive

Row | SMILES | Potency
21 | CCOC(=O)c1c(C)[nH]c(C(=O)CSc2ccccc2)c1C | inactive
22 | CN(/N=C/c1ccc2c(c1)OCO2)c1ccccc1 | inactive
23 | O=C(c1cccs1)c1coc2ccc(O)cc12 | inactive
24 | CN(C)c1cccc(C(=O)NNC(=O)CN2C(=O)C3CC=CCC3C2=O)c1 (stereo not given) | inactive
25 | COc1cc(CNC2CCCCCCC2)c(Br)cc1OCCO | inactive
26 | COc1cccc(NC(=O)c2ocnc2C)c1 | inactive
27 | N#C/C(Cn1c[n+](NC(=O)Nc2ccccc2)cn1)=N/O | inactive
28 | CCN(Cc1ccccc1)C(=O)CN1C(=S)NC(C)(C)CC1C (stereo not given) | inactive
29 | COc1cc(/C=C/C(=O)N2C(=O)c3cccc(N)c3C2=O)cc(OC)c1OC | inactive
30 | COc1ccc(N2CCN(C3CCCN(Cc4cccc(OC)c4)C3)CC2)cc1 (stereo not given) | inactive
31 | CCCOc1ccc(-c2cc3onc(-c4ccccc4)c3c(=O)n2C)cc1 | inactive
32 | O=C(Nc1cccnc1)c1ccc([N+](=O)[O-])s1 | inactive
33 | CCOc1ccc(OCc2cccc(C(=O)N3CCCC3)c2)cc1 | inactive
34 | COc1ccc(C(C)(C)C)cc1NC(=O)Nc1ccc2c(c1)OCO2 | inactive
35 | O=C(NC12CC3CC(CC(C3)C1)C2)c1ccc(-c2cccc(Cl)c2)o1 | inactive
36 | N#C/C(=C/c1cccnc1)c1ccccc1 | inactive
37 | Cc1ccc(C)c(C(=O)COC(=O)c2n[nH]c3ccccc23)c1 | inactive
38 | O=[N+]([O-])c1ccc(NC(=S)NCCc2ccc(F)cc2)cc1 | inactive
39 | S=C(Nc1cccc(Br)c1)c1ccccc1 | inactive
40 | CN1C(=O)C2(OCC(CO)([N+](=O)[O-])CO2)c2ccccc21 (stereo not given) | inactive
